Screening data: PubChem, National Center for Advancing Translational Sciences (NCATS)
Compounds with a hit are over-represented: about 3.7% of the library has one in this group of screens.
ClpP mod – qHTS Assay for Activators of ClpP; AID 651965, 2013; 1.9% of 340,000 active; ATP-dependent Clp protease proteolytic subunit (Bacillus subtilis (strain 168)), P80244; purified B. subtilis ClpP, FRET peptide cleavage, 20 min; Potency, µM (doses to about 57.5 µM); active means well fitted falling curve with a large enough effect; inconclusive means small, poorly fitted or top-dose-only effect; inactive means no such curve, though single readings can be large or run the other way; further: the source files actives as falling curves though it sought activators and does not explain the sign; nearly all actives have a fitted effect of over 65% in size
Target sequence (P80244 whole entry, looked up): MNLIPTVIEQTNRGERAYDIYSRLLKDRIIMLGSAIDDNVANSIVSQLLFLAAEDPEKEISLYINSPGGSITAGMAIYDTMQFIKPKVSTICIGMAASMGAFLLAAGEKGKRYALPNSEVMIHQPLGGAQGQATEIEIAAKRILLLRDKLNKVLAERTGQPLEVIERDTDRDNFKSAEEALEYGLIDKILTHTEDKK
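ClpP 10 microg/mL final, pH 8 Tris/KCl buffer with BSA, glycerol, Tween-20; compound pinned in; FRET-FV substrate; RT 20 min; Ex320/Em430; ΔFRET vs ADEP 5.8 microM, DMSO, no enzyme.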
miR-21 act – qHTS Assay for Modulators of miRNAs and/orActivators of miR-21 | HeLa miR-21 FLuc reporter, luciferase, 48 h | Potency, µM (series often up to 38.3 µM), most hits filed as activators | 340,000 tested, under 10 active | AID 2288, 2010;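 further: miR-21 action dims this reporter so a rising signal means less miR-21 action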
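HeLa miR-21-FLuc reporter line, endogenous miR-21; 2000 cells/well in DMEM/10% FBS; compound titration up to ~40uM final, 48 h, 37 degree Celsius; luciferase detection reagent, 15 min lysis, CCD luminescence.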
p53 reactivation – qHTS assay for re-activators of p53 using a Luc reporter; Potency, µM (titrated, usually from 92.2 µM), most hits filed as activators; H1299 p53-A138V BP100-luciferase reporter, luminescence, 24 h; 0.063% of 320,000 active; further: nearly all actives have a fitted effect of over 45% in size
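p53-null H1299 cells stably carrying temperature-sensitive p53-A138V and a BP100-luciferase reporter were pinned with compounds (4-point, 1:5 series) and held 24 hrs at 37 deg C. Luminescence was read 10 min after detection reagent.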
Nrf2 ARE act – qHTS of Nrf2 Activators; AREc32 ARE-luciferase reporter (MCF7-derived line), luminescence, 24 h; Potency, µM (series often up to 46.1 µM), hits mostly activators; 0.31% of 410,000 active; further: nearly all actives have a fitted effect of over 65% in size
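For detection, Steady-Glo was added and plates sat 30 min at RT; before that, AREc32_Fluc cells grown overnight in OPTI-MEM/5% FBS had been treated with 23 nL compound for 24 hr at 37 deg C.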
Nrf2 inh – Nrf2 qHTS screen for inhibitors; A549 ARE-Fluc reporter, luciferase luminescence, 18-24 h; AID 504444, 2011; Potency, µM (titrated, usually from 46 µM), actives largely listed as inhibitors; 2.1% of 360,000 active; further: nearly all actives have a fitted effect of over 60% in size
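Nrf2 activity is the BugLite luminescence, read 15 min after reagent at room temperature, following CellTiter-Fluor cytotoxicity readout (30 min, 37C). Compound titrations were applied for 18-24 h to 5000 A549 ARE_Fluc cells/well in 5% FBS OPTI-MEM.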
A549 tox – Nrf2 qHTS screen for inhibitors: counterscreen for cytotoxicity | 0.16% of 390,000 active | Potency, µM (titrated, usually from 46 µM), hits mostly inhibitors | A549 ARE-Fluc cells, CellTiter-Fluor viability, 18-24 h | AID 504648, 2011
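Cytotoxicity counterscreen: CellTiter-Fluor fluorescence was measured in A549 ARE_Fluc cells after 18-24 h of compound exposure in a concentration series. The subsequent BugLite luminescent read reports ARE-luciferase activity.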
Hits are given with their value; n = inactive; u = inconclusive; x = no result given; [ ] = another dose, or the depositor's remark. Unless noted, the call rests on the fitted dose curve; in most records, active means well fitted curve in the direction sought with a large enough effect; inconclusive means small, poorly fitted or top-dose-only effect, or another doubt; inactive means no such curve, though single readings can be large; an effect the other way counts as inactive or inconclusive.

SMILES	ClpP mod	miR-21 act	p53 reactivation	Nrf2 ARE act	Nrf2 inh	A549 tox
CCCN1C(=O)c2ccccc2NC1c1ccc(OC)c(COc2ccc([N+](=O)[O-])c(C)c2)c1 (stereo not given)	n	x	x	x	u	n
CN1C(=O)c2ccccc2Sc2ccc(NC(=O)Nc3ccccc3F)cc21	n	u	x	n	20.6µM	n
O=C(c1ccccc1)c1ccc2nc(-c3ccc(NC(=O)c4ccccc4Br)cc3)[nH]c2c1	u	n	n	n	u	n
Cc1noc(C)c1-c1cccc(-c2nn3c(=O)cc(N4CCNCC4)nc3s2)c1	x	x	x	x	n	n
O=C(CSc1n[nH]c(-c2ccccc2Cl)n1)NCc1ccc(F)cc1	n	n	x	n	x	n
CCc1nc(Nc2ccc(OC)c(OC)c2)c2nnn(Cc3ccccc3Cl)c2n1	n	n	n	n	10.3µM	u
COc1cc(OC)c2c(C)cc(=O)oc2c1C(CCN1CCN(c2ccccc2)CC1)c1ccc2c(c1)OCO2 (stereo not given)	32µM	n	n	n	n	u
O=C(N/N=C/c1cccn1-c1ccc([N+](=O)[O-])cc1)c1cccnc1	x	n	n	n	18µM	u
Cc1cc(=O)[nH]c2nnc(SCc3ccc(Cl)c(Cl)c3)n12	n	n	x	n	x	n
CCOC(=O)N1CCC(NC(=O)CSCc2nc(-c3ccc(OC)c(OC)c3)oc2C)CC1	8.9µM	n	n	n	n	n
Cc1ccc(C(=O)C[n+]2ccc(-c3nnc4n3CCC4)cc2)cc1	11µM	n	n	n	n	n
O=C(CCCSc1ccc(Cl)cc1)Nc1cc(S(=O)(=O)N2CCOCC2)ccc1O	n	x	n	n	n	n
COc1ccccc1CNC(=O)CCCn1nc(C)c2sc3ccccc3c2c1=O	n	n	x	n	n	n
Cc1cccc(CSCCNC(=S)Nc2ccccc2)c1	25.1µM	n	n	n	n	n
Cc1cc(C(=O)Nc2c(C)nc3ccccn3c2=O)ccc1[N+](=O)[O-]	n	n	x	n	x	n
COc1ccc(S(=O)(=O)NCCc2sc(-c3cccnc3)nc2C)cc1OC	n	n	x	n	x	n
COc1ccc(C)cc1NS(=O)(=O)c1c(C(=O)N2CCCCCC2)c(C)n(C)c1C	n	n	x	n	n	n
CCOc1ccc(C(=O)NCC(c2ccc3c(c2)OCO3)N2CCOCC2)cc1 (stereo not given)	n	n	x	n	x	n
COC(=O)/C(=C\C(=O)c1ccccc1)Nc1cccc(C(F)(F)F)c1	n	n	28µM	n	u	n
CCOC(=O)Cc1ccc(NC(=O)N2CCc3c(sc4c3CCCC4)C2c2ccc(F)cc2)cc1 (stereo not given)	n	n	x	n	x	n
OCC1OC(n2ccc3c(SCc4ccccc4)ncnc32)C(O)C1O (stereo not given)	35µM	x	x	n	u	n
COc1cc(/C=N/NC(=O)c2c(-c3c(Cl)cccc3Cl)noc2C)ccc1OCC(N)=O	n	n	x	n	n	n
Cc1cc(C)n(-c2nc(NCC(C)O)c3c4c(sc3n2)CCCC4)n1 (stereo not given)	32µM	n	n	n	x	n
Cc1ccccc1-c1cc(C(=O)Nc2sc(C(=O)OC(C)C)c(C)c2C#N)c2ccccc2n1	n	u	n	n	2.59µM	7.31µM
O=S(=O)(Nc1cc(O)cc2cccnc12)c1ccc(Br)s1	x	x	x	x	n	n
SMILES	ClpP mod	miR-21 act	p53 reactivation	Nrf2 ARE act	Nrf2 inh	A549 tox
Cc1ccc(/C=C(\C#N)C(=O)Nc2ccccn2)o1	n	n	n	14µM	u	n
Nc1ccccc1Nc1cc(-c2ccccc2)nn1-c1cccc(Cl)c1	n	n	n	n	n	n
CCc1ccccc1S(=O)(=O)Cc1ccc(C(=O)NCCc2ccc(Cl)cc2)o1	n	u	x	n	23µM	u
CC1(C)O[C@@H]2[C@H](O1)[C@@H](CO)O[C@H]2n1cnc2c(=O)[nH]cnc21	n	x	n	n	n	n
CCn1cnc2c(Nc3ccc(CC(=O)N=C(N)N)cc3)nc(C#N)nc21	x	x	x	x	n	n
CCCCNc1nc(C#N)nc(Nc2ccccc2)n1	x	x	x	x	n	n
CC1Cn2c(C(=O)NCc3cccc(Br)c3)cc3cccc(c32)S1 (stereo not given)	32µM	n	x	n	n	u
CCN(CC(=O)NCc1cccs1)C(=O)/C=C/c1cc(OC)c(OC)c(OC)c1	16µM	x	n	n	n	n
CC(=O)Nc1cc(C(=O)OCC(=O)c2ccc(Cl)cc2Cl)ccc1C	n	n	n	n	u	n
Cc1ccc(S(=O)(=O)c2cn(Cc3ccccc3)c3cc(N4CCCCC4)c(F)cc3c2=O)cc1	u	n	x	n	n	n
COc1ccc(-c2c3c(nc4sc(C(=O)Nc5cc(C)on5)c(N)c24)CCC3)cc1	n	n	n	n	u	n
O=C(Nc1sc2c(c1C(=O)O)CCCC2)c1ccc(Cl)cc1	x	n	x	n	6.51µM	u
Cc1ccc(S(=O)(=O)c2cn(Cc3ccccc3)c3cc(N4CCOCC4)c(F)cc3c2=O)cc1	28µM	n	x	n	n	n
CCc1cn([C@H]2C[C@H](O)[C@@H](CO)O2)c(=O)[nH]c1=O	n	n	n	n	n	n
CCCOC(=O)C1=C(C)NC2=C(C(=O)CC(C)(C)C2)C1c1ccc(N(C)C)cc1 (stereo not given)	n	n	n	n	x	n
CCC1CCC2(CC1)NC(=O)N(CC(=O)Nc1cccc(S(=O)(=O)N(C)c3ccccc3)c1)C2=O (stereo not given)	n	x	n	n	16µM	n
O=C(COc1ccccc1[N+](=O)[O-])N/N=C/c1ccccn1	n	n	u	11µM	n	n
Cc1ccc(OCc2cc(C(=O)N3CC4C[C@@H]5CC3C[C@H](C4)C5)no2)cc1C	n	n	28µM	n	n	n
O=C(Nc1ccc(-c2nc3ccccc3[nH]2)cc1)c1ccccc1NS(=O)(=O)c1ccc(F)cc1	35µM	n	n	n	n	n
COc1ccc(-c2nnc(SCC(=O)Nc3cccc(F)c3)s2)cc1	n	n	x	n	x	n
N#C/C(=C/c1ccncc1)c1nc2ccccc2c(=O)[nH]1	x	n	n	n	n	n
CC1(C)CC(=O)c2sc(NC(=O)CN3CCCCC3)nc2C1	16µM	n	n	n	n	n
Cc1c(C(=O)C(=O)N2CCN(C)CC2)c2ccccc2n1C	13µM	n	n	n	n	n
Cc1ccc(C)c(N2CCN(S(=O)(=O)c3cc(C(=O)Nc4ccccc4C(F)(F)F)ccc3F)CC2)c1	n	n	x	n	x	n
